# According to PubChem BioAssay AID2284386 (EPA ToxCast):
# The source made the active and inactive calls. How the source made its calls: active means hit-call score of the fitted dose curve at least 0.9, where 1 is the maximum; inactive means score below 0.9.
# Target: Peroxisome proliferator-activated receptor gamma (Homo sapiens) (UniProt P37231)
# Assay: ERF_FR_NR_COA_hPPARG: Eurofins (ERF) Nuclear Receptor (NR) Functional Coactivator Assay for human Peroxisome Proliferator-activated Receptor gamma (PPARg) Agonism, conducted at France lab site
# Protocol: ERF_FR_NR_COA_hPPARG is a biochemical, single-readout assay that uses extracted gene-proteins in a cell-free assay. Measurements were taken 2 hours after chemical dosing in a 384-well plate. See PPARgamma Human NHR Functional Agonist Coactivator Assay, Cerep.ERF_FR_NR_COA_hPPARG is an assay component calculated from the ERF_FR_NR_COA_hPPARG assay. It is designed to measure FRET using a type of binding reporter as detected by fluorescence intensity of Rosiglitazone with fluorimetry technology.Data from the assay component ERF_FR_NR_COA_hPPARG was analyzed at the assay endpoint, ERF_FR_NR_COA_hPPARG, in the positive analysis fitting direction relative to DMSO as the negative control and baseline of activity. Using a type of binding reporter, gain-of-signal activity can be used to understand changes in binding as they relate to gene PPARG. […]
# Test compound and/or vehicle is incubated with the 2 nM receptors and coactivator peptide for 180 minutes at room temperature. Determination of the amount of complex formed is read spectrofluorimetrically (excitation: 337 nm, emission: 520/490 nm). Test compound-induced increase fluorescence by 50 percent or more (>/=50%) relative to 1 uM GW1929 response indicates possible PPARgamma receptor agonist activity. […]
# Chain of Peroxisome proliferator-activated receptor gamma (Homo sapiens) (P37231 whole entry, looked up): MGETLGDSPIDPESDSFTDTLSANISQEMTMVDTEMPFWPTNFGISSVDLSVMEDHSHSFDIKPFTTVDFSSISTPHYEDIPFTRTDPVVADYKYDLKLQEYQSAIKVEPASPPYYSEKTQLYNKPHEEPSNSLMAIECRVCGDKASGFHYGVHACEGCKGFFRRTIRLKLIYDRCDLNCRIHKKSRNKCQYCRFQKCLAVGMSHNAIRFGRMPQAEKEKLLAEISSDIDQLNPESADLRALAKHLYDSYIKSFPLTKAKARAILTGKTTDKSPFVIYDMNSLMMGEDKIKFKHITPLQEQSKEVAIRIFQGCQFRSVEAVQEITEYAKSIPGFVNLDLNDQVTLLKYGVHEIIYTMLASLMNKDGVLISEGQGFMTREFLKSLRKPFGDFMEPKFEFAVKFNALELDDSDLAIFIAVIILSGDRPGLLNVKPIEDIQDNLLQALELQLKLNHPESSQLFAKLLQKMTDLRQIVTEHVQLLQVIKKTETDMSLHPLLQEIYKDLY
compound,measurement,value
O=S(=O)(O)C(F)(F)C(F)(F)C(F)(F)C(F)(F)C(F)(F)C(F)(F)C(F)(F)C(F)(F)F,outcome,inactive
